Values joined by “and” are separate entries in the source; they are usually repeats but may differ in a detail not shown here. Identical values can stand only once. Screen size: about 5,500 compounds; about 2,000 (36%) were called active. Not shown: some 18% with an inconclusive outcome. Rule as the data show it: active = normalized growth mostly below about 0.91 (no sharp cut-off); inconclusive = no clear call, values can overlap the other calls; inactive = mostly above about 0.92. This is one part of the list.
Assay: chemical genetic growth profiling, strain panel (AID 1159580);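 also: tested at 20 µM; growth read once vehicle control cultures reached saturation at 30 °C; 1 = growth at the plate median or of vehicle wells; lower values mean less growth of the strain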
Conditions: growth OD

Measured: normalized growth

O=C1c2ccccc2C(=O)C1c1ccccc1
active: S. cerevisiae deletion strains, locus YLR058C, strain SHM2 (second series), stronger effect = lower value 0.932 | S. cerevisiae deletion strains, locus YPL241C, strain CIN2, stronger effect = lower value 1.21 [resistant]
inactive: S. cerevisiae deletion strains, locus YKL085W, strain MDH1 (second series), stronger effect = lower value 0.994 | S. cerevisiae deletion strains, locus YKL085W, strain MDH1, stronger effect = lower value 0.994 | S. cerevisiae deletion strains, locus YKL160W, strain elf1, stronger effect = lower value 1 | S. cerevisiae deletion strains, locus YKL190W, strain CNB1, stronger effect = lower value 1 | S. cerevisiae deletion strains, locus YKR001C, strain vps1, stronger effect = lower value 1.01 | S. cerevisiae deletion strains, locus YKR026C, strain gcn3, stronger effect = lower value 0.976 | S. cerevisiae deletion strains, locus YKR091W, strain srl3, stronger effect = lower value 0.997 | S. cerevisiae deletion strains, locus YLL001W, strain dnm1, stronger effect = lower value 1 | S. cerevisiae deletion strains, locus YLL026W, stronger effect = lower value 0.993 | S. cerevisiae deletion strains, locus YLL041C, strain sdh2, stronger effect = lower value 1 | S. cerevisiae deletion strains, locus YLR027C, strain aat2, stronger effect = lower value 0.998 | S. cerevisiae deletion strains, locus YLR039C, strain RIC1, stronger effect = lower value 0.983 and 0.913 | S. cerevisiae deletion strains, locus YLR058C, strain SHM2, stronger effect = lower value 1.01 | S. cerevisiae deletion strains, locus YLR085C, strain ARP6, stronger effect = lower value 0.972 | S. cerevisiae deletion strains, locus YLR102C, strain apc9, stronger effect = lower value 1.01 | S. cerevisiae deletion strains, locus YLR113W, strain HOG1, stronger effect = lower value 0.934 | S. cerevisiae deletion strains, locus YLR221C, strain rsa3, stronger effect = lower value 1 | S. cerevisiae deletion strains, locus YLR258W, strain gsy2, stronger effect = lower value 1.02 | S. cerevisiae deletion strains, locus YLR262C, strain YPT6 (second series), stronger effect = lower value 1 | S. cerevisiae deletion strains, locus YLR262C, strain YPT6, stronger effect = lower value 0.967 and 0.909 | S. cerevisiae deletion strains, locus YLR268W, strain sec22, stronger effect = lower value 1.03 | S. cerevisiae deletion strains, locus YLR320W, strain mms22, stronger effect = lower value 1.01 | S. cerevisiae deletion strains, locus YLR330W, strain CHS5, stronger effect = lower value 0.999 | S. cerevisiae deletion strains, locus YLR342W, strain FKS1 (second series), stronger effect = lower value 1.01 | S. cerevisiae deletion strains, locus YLR342W, strain FKS1, stronger effect = lower value 0.998 | S. cerevisiae deletion strains, locus YLR357W, strain rsc2, stronger effect = lower value 1.03 | S. cerevisiae deletion strains, locus YLR370C, strain arc18, stronger effect = lower value 1 | S. cerevisiae deletion strains, locus YLR371W, strain rom2, stronger effect = lower value 1.01 | S. cerevisiae deletion strains, locus YLR384C, strain iki3, stronger effect = lower value 1 | S. cerevisiae deletion strains, locus YLR418C, strain cdc73, stronger effect = lower value 0.98 | S. cerevisiae deletion strains, locus YML016C, strain PPZ1, stronger effect = lower value 1 | S. cerevisiae deletion strains, locus YML032C, strain rad52, stronger effect = lower value 1.01 | S. cerevisiae deletion strains, locus YML094W, strain GIM5, stronger effect = lower value 0.945 | S. cerevisiae deletion strains, locus YML120C, strain ndi1, stronger effect = lower value 1.01 | S. cerevisiae deletion strains, locus YML124C, strain tub3, stronger effect = lower value 1.01 | S. cerevisiae deletion strains, locus YMR058W, strain fet3, stronger effect = lower value 0.999 | S. cerevisiae deletion strains, locus YMR078C, strain ctf18, stronger effect = lower value 1.01 | S. cerevisiae deletion strains, locus YMR125W, strain sto1, stronger effect = lower value 0.995 | S. cerevisiae deletion strains, locus YMR129W, stronger effect = lower value 0.992 | S. cerevisiae deletion strains, locus YMR205C, strain PFK2, stronger effect = lower value 1.01 | S. cerevisiae deletion strains, locus YMR219W, strain ESC1, stronger effect = lower value 0.954 | S. cerevisiae deletion strains, locus YMR223W, strain ubp8, stronger effect = lower value 1 | S. cerevisiae deletion strains, locus YMR231W, strain pep5, stronger effect = lower value 1 | S. cerevisiae deletion strains, locus YMR263W, strain SAP30, stronger effect = lower value 1.01 | S. cerevisiae deletion strains, locus YMR307W, strain GAS1, stronger effect = lower value 1.01 | S. cerevisiae deletion strains, locus YNL067W, strain RPL9B, stronger effect = lower value 0.999 | S. cerevisiae deletion strains, locus YNL071W, strain lat1, stronger effect = lower value 1 | S. cerevisiae deletion strains, locus YNL128W, strain TEP1, stronger effect = lower value 1.02 | S. cerevisiae deletion strains, locus YNL153C, strain GIM3, stronger effect = lower value 0.996 and 0.979 | S. cerevisiae deletion strains, locus YNL183C, strain NPR1, stronger effect = lower value 0.939 | S. cerevisiae deletion strains, locus YNL209W, strain ssb2, stronger effect = lower value 1.01 | S. cerevisiae deletion strains, locus YNL233W, strain BNI4, stronger effect = lower value 1 | S. cerevisiae deletion strains, locus YNL248C, strain rpa49, stronger effect = lower value 1 | S. cerevisiae deletion strains, locus YNL250W, strain rad50, stronger effect = lower value 0.989 | S. cerevisiae deletion strains, locus YNL271C, strain bni1, stronger effect = lower value 1 | S. cerevisiae deletion strains, locus YNL298W, strain CLA4 (second series), stronger effect = lower value 0.968 | S. cerevisiae deletion strains, locus YNL298W, strain CLA4, stronger effect = lower value 0.994 | S. cerevisiae deletion strains, locus YNL307C, strain MCK1, stronger effect = lower value 1 | S. cerevisiae deletion strains, locus YNL322C, strain KRE1 (second series), stronger effect = lower value 1 | S. cerevisiae deletion strains, locus YNL322C, strain KRE1, stronger effect = lower value 1 and 0.969 | S. cerevisiae deletion strains, locus YNR030W, strain Alg12, stronger effect = lower value 0.969 | S. cerevisiae deletion strains, locus YNR049C, strain mso1, stronger effect = lower value 0.998 | S. cerevisiae deletion strains, locus YNR052C, strain pop2, stronger effect = lower value 1.01 | S. cerevisiae deletion strains, locus YOL006C, strain TOP1, stronger effect = lower value 0.964 | S. cerevisiae deletion strains, locus YOL012C, strain htz1 0.826 | S. cerevisiae deletion strains, locus YOL147C, strain pex11, stronger effect = lower value 1.01 | S. cerevisiae deletion strains, locus YOR001W, strain rrp6, stronger effect = lower value 1.01 | S. cerevisiae deletion strains, locus YOR061W, strain CKA2, stronger effect = lower value 1 | S. cerevisiae deletion strains, locus YOR069W, strain VPS5, stronger effect = lower value 1 | S. cerevisiae deletion strains, locus YOR070C, strain gyp1, stronger effect = lower value 0.996 | S. cerevisiae deletion strains, locus YOR080W, strain dia2, stronger effect = lower value 1 | S. cerevisiae deletion strains, locus YOR083W, strain WHI5, stronger effect = lower value 0.999 | S. cerevisiae deletion strains, locus YOR106W, strain vam3, stronger effect = lower value 1.01 | S. cerevisiae deletion strains, locus YOR136W, strain idh2, stronger effect = lower value 1.01 | S. cerevisiae deletion strains, locus YOR144C, strain elg1, stronger effect = lower value 1 | S. cerevisiae deletion strains, locus YOR184W, strain ser1, stronger effect = lower value 1.02 | S. cerevisiae deletion strains, locus YOR231W, strain MKK1, stronger effect = lower value 0.992 | S. cerevisiae deletion strains, locus YOR265W, strain rbl2, stronger effect = lower value 0.995 | S. cerevisiae deletion strains, locus YOR270C, strain vph1, stronger effect = lower value 1.01 | S. cerevisiae deletion strains, locus YOR290C, strain snf2, stronger effect = lower value 0.997 | S. cerevisiae deletion strains, locus YOR316C, strain cot1, stronger effect = lower value 1.01 | S. cerevisiae deletion strains, locus YPL051W, strain arl3, stronger effect = lower value 1 | S. cerevisiae deletion strains, locus YPL055C, strain LGE1, stronger effect = lower value 1 and 0.972 | S. cerevisiae deletion strains, locus YPL078C, strain atp4, stronger effect = lower value 1 | S. cerevisiae deletion strains, locus YPL106C, strain sse1, stronger effect = lower value 1.01 | S. cerevisiae deletion strains, locus YPL240C, strain hsp82, stronger effect = lower value 1 | S. cerevisiae deletion strains, locus YPL256C, strain CLN2, stronger effect = lower value 0.917 | S. cerevisiae deletion strains, locus YPR119W, strain clb2, stronger effect = lower value 1.01 | S. cerevisiae deletion strains, locus YPR135W, strain CTF4, stronger effect = lower value 0.934 | S. cerevisiae deletion strains, locus YPR141C, strain kar3, stronger effect = lower value 0.987 | S. cerevisiae deletion strains, locus YPR163C, strain tif3, stronger effect = lower value 1.01 | S. cerevisiae deletion strains, locus YPR167C, strain met16, stronger effect = lower value 1.01 | S. cerevisiae deletion strains, strain wtn01, stronger effect = lower value 1.01 | S. cerevisiae strains, strain wild type, stronger effect = lower value 0.999 and 0.961
